# From PubChem BioAssay (NCATS)
# Unmarked numbers belong to inactive results. Calls of active or inactive are those of the source. The call rests on the fitted dose curve; in most records, active means well fitted inhibition curve with a large enough effect; inconclusive means small, poorly fitted or top-dose-only effect; inactive means flat fitted curve, though single readings scatter. Where a SMILES comes first, the peptide text is derived from it. [ ]: non-standard residue; d: D form. ξ: configuration not given here. ξLac(3-iPr) = CC(C)CC(O)C(=O)O; NMeV = CN[CH](C(=O)O)C(C)C; βAla = NCCC(=O)O
# Molecular target: Luciferin 4-monooxygenase (Photinus pyralis) (UniProt P08659)
# Test: Primary firefly luciferase (FLuc) qHTS assay for identification of artifact compounds. (AID 1845220); further: nearly all actives have a fitted effect of over 60% in size
# Conditions: purified firefly luciferase, luminescence, 5 min; series mostly up to 54.1 µM; activity change, negative = inhibition: at the top concentration
# Text: PI: Alexander Tropsha Ph.D.
# UNC Eshelman School of Pharmacy
# University of North Carolina, Chapel Hill, North Carolina
# Hits from high-throughput screening (HTS) of chemical libraries are often false positives due to their interference with the assay detection technology. In response to this problem, we generated the largest publicly available library of chemical liabilities and developed a free webtool to predict HTS artifacts, both of which are described herein. More specifically, we generated, curated, and integrated HTS datasets for thiol reactivity, redox activity, and luciferase (firefly and nano) activity. Using these curated datasets, we developed and validated several Quantitative Structure-Interference Relationship (QSIR) models to predict nuisance behavior. […] These models were employed for virtual profiling of the National Center for Advancing Translational Science's (NCATS) in-house library, and 256 compounds for each assay were selected for the experimental validation of nuisance behavior. The BA for these external predictions ranged from 58 to 78% for compounds within the applicability domains of the models. […] The models developed in this study, along with aggregation models previously developed by our group (SCAM Detective) were implemented in "Liability Predictor," an online tool which may be used as part of chemical library design or for triaging HTS hits. Both the models and the curated datasets are publicly available at https://liability.mml.unc.edu/.
# SEQUENCE No. (e.g., 1, 2, 3, etc.); […] (e.g., Cells, Incubation, Reagent, etc.); VALUE; DESCRIPTION.
# 1; Reagent; 3 uL; Luciferase substrate mixture.
# 2; Compounds and control; 16 nL; Kalypsis pin tool (Wako USA) equipped with a 1536-well pin head.
# 4; Reagent; 1 uL; Luciferase enzyme.
# 6; Detection; Luminescence, ViewLux microplate reader.
# NOTES (numbers refer to Sequence numbers above)
# 1. 3 uL of luciferase substrate mixture containing D-luciferin and ATP (final concentrations of 10 uM and 10 uM, respectively) in assay buffer (10 mM Mg-acetate, 0.01% Tween-20, 0.05% bovine serum albumin, 50 mM Tris acetate, pH 7.6) was dispensed into all wells of a 1536-well assay plate (solid-bottom white plate; Greiner Bio One, Monroe, NC).
# 2. A Wako Pin-tool (Wako Automation, Richmond, VA) was used to transfer 16 nL of compounds (consisting of 7-plates in qHTS format, final concentration range 18.3 nM to 114 uM) or control PTC124 (final concentration range 1.22 nM to 40 uM).
# 3. 15 min. incubation at room temperature protected from light.
# 4. 1 uL of luciferase enzyme (final concentration 10 nM, Photinus pyralis luciferase) or buffer was dispensed for a final assay volume of 4 uL.
# 5. Plates were centrifuged (121xg, 15 seconds) and incubated for 5 minutes.
# 6. Samples were read for luminescence on a ViewLux CCD imager (PerkinElmer). Data were normalized to no-enzyme (0% activity) and no-inhibitor (DMSO; 100%) controls and the resulting percent inhibition data were fitted to a 4-parameter Hill equation using NCATS in-house software.
SMILES,"activity change, negative = inhibition",outcome
CCC1C(=O)N(C)c2cnc(Nc3ccc(C(=O)NC4CCC(N5CCN(CC6CC6)CC5)CC4)cc3OC)nc2N1C(C)C (stereo not given),-11.7%,
C[C@@H]1O[C@@H](O[C@H]2[C@H](O[C@H]3CC[C@@]4(C)C(CC[C@]5(C)C4C=C[C@]46OC[C@@]7(CCC(C)(C)C[C@H]74)[C@@H](O)C[C@]65C)[C@]3(C)CO)O[C@H](CO)[C@@H](O)[C@@H]2O[C@@H]2O[C@H](CO)[C@@H](O[C@@H]3O[C@@H](C)[C@H](O)[C@@H](O)[C@H]3O)[C@H](O)[C@H]2O)[C@H](O)[C@H](O)[C@H]1O (stereo not given in full),-4.04% [at 11.6 µM],
COc1ccc(C(=O)n2c(C)c(Cc3cccc(O[C@@H](C)C(=O)O)c3)c3cc(OC(F)(F)F)ccc32)cc1,4.04%,
OCC1OC(Oc2cc(O)cc(/C=C/c3ccc(O)cc3)c2)C(O)C(O)C1O (stereo not given),-15.2%,
CC(=O)OC1C(=O)C2(C)C(O)CC3OCC3(OC(C)=O)C2C(OC(=O)c2ccccc2)C2(O)CC(OC(=O)C(O)C(NC(=O)c3ccccc3)c3ccccc3)C(C)=C1C2(C)C (stereo not given),-2.49%,
C/C=C(/COC(=O)/C(C)=C/C)C(=O)OC(CC)c1ccc(OC)c(OC)c1 (stereo not given),,inactive
CC[C@]1(O)CC2CN(CCc3c([nH]c4ccccc34)[C@@](C(=O)OC)(c3cc4c(cc3OC)N(C)[C@H]3[C@@](O)(C(=O)OC)[C@H](OC(C)=O)[C@]5(CC)C=CCN6CC[C@]43[C@@H]65)C2)C1 (stereo not given in full),,inactive
C[C@@]1(O)[C@H](O)[C@@H](CO)O[C@H]1n1ccc(N)nc1=O,,inactive
CC(=O)c1cc2c(cc1O)OC(C)(C)C=C2,-10.9%,
CCOCc1nc2c(N)nc3ccccc3c2n1CC(C)(C)O,0.787%,
CC(=O)C1=C(C)N(c2cccc(C(F)(F)F)c2)C(=O)N[C@H]1c1ccc(C#N)nc1,-8.43% [at 11.6 µM],
CC1=C2C3OC(=O)C(C)C3(O)CCC2(C)CCC1O (stereo not given),1.13%,
CC(C)=CCC/C(C)=C/CC/C(C)=C/COC1OC(COC2OCC(OC3OCC(O)C(O)C3O)C(O)C2O)C(O)C(OC2OC(C)C(OC3OC(C)C(OC4OCC(OC5OC(C)C(O)C(O)C5O)C(O)C4O)C(O)C3O)C(O)C2O)C1O (stereo not given),,inactive [at 11.6 µM]
C=C(C(=O)O)C1CCC2(C)CCC(O)C(=C)C2C1 (stereo not given),2.75%,
C=CC(=O)Nc1cccc(Nc2nc(Nc3ccc(N4CCN(C(C)=O)CC4)cc3OC)ncc2C(F)(F)F)c1,,inactive
CN1CCc2nc(C(=O)N[C@@H]3C[C@@H](C(=O)N(C)C)CC[C@@H]3NC(=O)C(=O)Nc3ccc(Cl)cn3)sc2C1,,inactive
C=C1C(OC(=O)/C(C)=C\C)[C@@]23CCC4[C@@](C)(CCC[C@@]4(C)C(=O)O)C2CC[C@H]1C3OC(C)=O (stereo not given in full),,inactive [at 25.7 µM]
O=[N+]([O-])c1cccc2[nH]c(CNc3nc(N4CCOCC4)nc4c3ncn4-c3ccsc3)nc12,4.67%,
O=C1NC2CCc3nc4ccccc4c(=O)n3C2=Nc2ccccc21 (stereo not given),0.341%,
CC[C@H](NC(=O)[C@H](CS(=O)(=O)CC1CC1)N[C@@H](c1ccc(F)cc1)C(F)(F)F)C(=O)C(=O)NC1CC1,-2.72%,

SMILES,"activity change, negative = inhibition",outcome
CC(C)CC1OC(=O)C2CCCN2C(=O)CCNC(=O)C(Cc2ccccc2)NC(=O)C(C(C)C)N(C)C(=O)C(C(C)C)N(C)C1=O (stereo not given) (cyclo([ξLac(3-iPr)][NMeV][NMeV]F[βAla]P); configuration not given here),,inactive [at 25.7 µM]
C[C@@H]1O[C@@H](O[C@H]2[C@H](OC(=O)[C@]34CCC(C)(C)C[C@H]3C3=CCC5[C@@]6(C)C[C@H](O)[C@H](O[C@@H]7O[C@H](CO)[C@@H](O)[C@H](O)[C@H]7O)[C@@](C)(CO)C6[C@H](O)C[C@@]5(C)[C@]3(C)CC4)OC[C@H](O)[C@@H]2O)[C@H](O)[C@H](O)[C@H]1O[C@@H]1OC[C@@H](O)[C@H](O[C@@H]2OC[C@](O)(CO)[C@H]2O)[C@H]1O (stereo not given in full),1.22% [at 11.6 µM],
CC(C)[C@@](C)(O)[C@@H]1CN(c2nc(-c3[nH]nc4ncccc34)c(F)cc2Cl)CCN1,-12.7%,
CC(C)S(=O)(=O)NC[C@H](C)c1ccc(NC(=O)c2cc(F)cc(F)c2)cc1,-6.9%,
C=CC(C)(C)c1[nH]c2cc3c(cc2c1CC1NC(=O)C2CCCN2C1=O)C=CC(C)(C)O3 (stereo not given),,inactive [at 25.7 µM]
C=C[C@H]1C(O[C@@H]2O[C@H](CO)[C@@H](O)[C@H](O)[C@H]2O)OC=C2C(=O)N3CCc4c([nH]c5ccccc45)[C@H]3C[C@H]21 (stereo not given in full),4.48% [at 25.7 µM],
COC(=O)C1=CO[C@@H](O[C@@H]2O[C@H](CO)[C@@H](O)[C@H](O)[C@H]2O)[C@@H]2C(COC(C)=O)=C[C@H](O)[C@H]12,1.9% [at 25.7 µM],
c1ccc(N2CCN(CCc3nn[nH]n3)CC2)cc1,-9.25%,
COc1ccc(/C=C\C(=O)O)c(O[C@@H]2O[C@H](CO)[C@@H](O)[C@H](O)[C@H]2O)c1,,inactive
COC(=O)CCc1cc2ccoc2c(OC)c1O[C@@H]1O[C@H](CO)[C@@H](O)[C@H](O)[C@H]1O,,inactive [at 25.7 µM]
C=CC(C)(CC/C=C(\C)C(=O)OC)OC1OC(COC(=O)CC(C)(O)CC(=O)O)C(OC2OC(CO)C(O)C(O)C2O)C(O)C1O (stereo not given),0.988% [at 25.7 µM],
CC(C)=CCC/C(C)=C/CO[C@@H]1O[C@H](CO)[C@@H](O)[C@H](O)[C@H]1O,-4.37%,
Cc1nc(NC(=O)N2CCCC2C(N)=O)sc1-c1csc(C(C)(C)C)n1 (stereo not given),-17%,
CC(=O)OC1CC2(C)C3=CCC4(C)C5C(O)C(O)C(C(C)C)C5(C)CCC4(C)C3CCC2C(C)(C)C1OC1OC(CO)C(O)C(O)C1O (stereo not given),2.23% [at 25.7 µM],
CC(=O)O[C@H]1CC[C@@]2(C)C(CC[C@@H](C)[C@]23Cc2c(O)cc4c(c2O3)CN([C@@H](CCC(=O)O)C(=O)O)C4=O)C1(C)C (stereo not given in full),,inactive [at 25.7 µM]
COc1cc(N2CCC(N3CCN(C)CC3)CC2)ccc1Nc1ncc(Cl)c(-c2c[nH]c3ccccc23)n1,,inactive
CC(=O)C1=CCC2C3CCC4CC(O[C@@H]5O[C@H](CO)[C@@H](O[C@@H]6O[C@@H](C)[C@H](O)[C@@H](O)[C@H]6O)[C@H](O)[C@H]5O[C@@H]5O[C@H](CO)[C@@H](O)[C@H](O)[C@H]5O)CCC4(C)C3CCC12C (stereo not given in full),2.26% [at 25.7 µM],
C=CC1C(OC2OC(CO)C(O)C(O)C2O)OC=C2C(=O)N3C(C(=O)O)Cc4c([nH]c5ccccc45)C3CC21 (stereo not given),2.92% [at 25.7 µM],
CC(Oc1ccc2[nH]nc(/C=C/c3cnn(CCO)c3)c2c1)c1c(Cl)cncc1Cl (stereo not given),2.04%,
CC(=O)O[C@@H]1C[C@@H](OC(C)=O)C(C)(C)/C=C/[C@H](C)[C@H](OC(C)=O)[C@@]2(O)C[C@H](C)[C@H](OC(=O)c3ccccc3)[C@@H]2/C=C/1C,-3.34% [at 25.7 µM],
